LYPLA2 inh = LYPLA2 inhibitors, primary screen, counter-screen for PME1 inhibitor project, biochemical, fluorescence polarization, FP-Rh probe ABPP | recombinant LYPLA2 | inhibition, % at 5.9 µM | 0.38% of 320,000 active;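 active = inhibition above the screen-wide mean plus 3 SD, limit set per campaign, cut at about 26% in these data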
LYPLA1 counter = LYPLA1 inhibitors, primary screen, counter-screen for PME1 inhibitor project, biochemical, fluorescence polarization, FP-Rh probe ABPP; recombinant LYPLA1; 0.16% of 320,000 active; inhibition, % at 5.9 µM; Acyl-protein thioesterase 1 (Homo sapiens), O75608;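 active = inhibition above the mean of all tested compounds plus 3 SD, set per campaign, cut at about 14% in these data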;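 note: inhibitors block serine hydrolase probe labeling of LYPLA1 so polarization falls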
Target sequence (O75608 whole entry, looked up): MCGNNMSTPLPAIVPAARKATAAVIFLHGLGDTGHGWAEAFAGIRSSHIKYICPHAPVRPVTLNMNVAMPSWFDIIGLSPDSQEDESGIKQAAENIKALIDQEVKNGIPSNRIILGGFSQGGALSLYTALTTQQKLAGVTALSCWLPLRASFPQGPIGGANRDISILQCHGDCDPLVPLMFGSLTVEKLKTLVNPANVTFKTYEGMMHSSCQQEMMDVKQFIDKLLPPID
PREPL inhibitor = PREPL enzyme inhibitors, primary screen, biochemical, fluorescence polarization. Prolyl endopeptidase-like (Homo sapiens), Q4J6C6. recombinant PREPL, fluorescence polarization activity-based probe. inhibition, % at 5.96 µM. 0.68% of 320,000 active
EBNA-1 inhibitor = EBNA-1 DNA-binding inhibitors, primary screen, biochemical, fluorescence polarization; 0.34% of 300,000 active; inhibition, % at 14.8 µM; AID 1950, 2009; in the data active = inhibition above about 28%
ZTA counter = blocks Epstein-Barr virus ZTA, an EBNA-1 counter-screen; ZTA-DNA binding, fluorescence polarization; P03206; 0.15% of 320,000 active; AID 2234; inhibition, % at 11 µM; in the data active = inhibition above about 33%
Target sequence (P03206 whole entry, looked up): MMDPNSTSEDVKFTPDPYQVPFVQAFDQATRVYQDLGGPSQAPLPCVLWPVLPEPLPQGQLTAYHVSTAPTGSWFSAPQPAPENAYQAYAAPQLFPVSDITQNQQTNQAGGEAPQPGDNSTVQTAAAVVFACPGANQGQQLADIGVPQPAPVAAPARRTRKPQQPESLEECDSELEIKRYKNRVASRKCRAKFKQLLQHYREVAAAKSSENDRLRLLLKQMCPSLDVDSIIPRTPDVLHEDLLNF
LYPLA2 conf = LYPLA2 inhibitors, retest, confirmation, counter-screen for PME1 inhibitor project, biochemical, fluorescence polarization, FP-Rh probe ABPP; shares compounds with LYPLA2 inh; recombinant LYPLA2; inhibition, % at 5.9 µM; 72% of 1,100 active;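 active = mean inhibition across replicates above the hit cutoff set in the primary screen, cut at about 26% in these data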;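 note: blocked labeling of the enzyme by serine hydrolase FP-Rh probe lowers polarization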
LYPLA2 gel ABPP = LYPLA2 inhibitors in proteome, late-stage follow-up, gel-based competitive ABPP, fluorescence, assay provider. rhLYPLA2 in mouse brain proteome, gel ABPP FP-Rh. inhibition, % at 20 µM. 30% of 150 active. shares compounds with LYPLA2 inh;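 active = inhibition of LYPLA2 enzyme probe labeling above about 50%, limit read from the data; inactive = inhibition below that limit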;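 note: loss of FP-Rh probe labeling of the LYPLA2 gel band measured as band density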
PREPL confirm = human PREPL enzyme inhibitors, confirmation, biochemical, fluorescence polarization. AID 2803, 2010. shares compounds with PREPL inhibitor. recombinant PREPL, fluorescence polarization activity probe. 67% of 2,000 active. inhibition, % at 5.96 µM
Hits are given with their value; i = inactive; nt = not tested or not shown. Sampled rows, rich in hits. Any-hit rate of the full collection: about 1.3%. Cut-off read from the data, not from the text of the source, unless noted: active = inhibition above about 43%; inactive = the rest.

SMILES	LYPLA2 inh	LYPLA1 counter	PREPL inhibitor	EBNA-1 inhibitor	ZTA counter	LYPLA2 conf	others
O=C(C1CCCC1)N1CCN(S(=O)(=O)c2ccc(F)cc2)CC1	i	i	i	i	i	nt
COc1ccc(S(=O)(=O)N2CCN(C(=O)c3ccc(C)o3)CC2)cc1	i	i	i	i	i	nt
COc1cccc(CN2CCC(C(=O)N3CCN(Cc4ccc5c(c4)OCO5)CC3)CC2)c1	i	i	i	i	i	nt
O=C(N/N=C/c1cn(CCOc2ccccc2)c2ccccc12)c1ccncc1	29	i	54	i	i	i	PREPL confirm=i
CN(C(=O)c1ccc(NC(=O)Cc2ccc(NC(=O)C3CCCN(C(=O)c4ccccc4)C3)cc2)cc1)C1CC1 (stereo not drawn)	63	i	i	nt	i	60	LYPLA2 gel ABPP=i
O=C(c1ccccc1)c1ccc2nc(N3CCN(C(=O)c4ccco4)CC3)c3nncn3c2c1	i	i	i	i	i	nt
O=C(COC(=O)c1nc(Cl)c(Cl)c(Cl)c1Cl)NCc1ccccc1	i	i	i	nt	i	nt
CC(=O)c1ccc(N2CCN(C(=O)C3CCN(S(=O)(=O)c4ccc(F)cc4)CC3)CC2)cc1	34.9	i	i	nt	i	i
COc1ccc(N2CCN(C(=O)c3ccc(Cn4c(=S)[nH]c5ccc(N6CCOCC6)cc5c4=O)cc3)CC2)cc1	75	i	45	i	i	72	LYPLA2 gel ABPP=i;PREPL confirm=45
O=[N+]([O-])c1ccc(Oc2ccc(F)cc2)c2ccncc12	56.6	i	i	i	i	54.3	LYPLA2 gel ABPP=i
CN(C(=O)c1ccc(NC(=O)Cc2cccc(NC(=O)C3CCCN(C(=O)C4CCC4)C3)c2)cc1)C1CCCC1 (stereo not drawn)	i	i	i	nt	i	nt
Cn1cc(Br)c(-c2cccc(N3C(=O)CCCC3=O)c2)n1	i	i	i	i	i	nt
Cc1nn(C(=O)c2c(-c3ccccc3)noc2C)c(C)c1N=Nc1cc(C(F)(F)F)cc(C(F)(F)F)c1	i	i	i	i	i	nt
O=C(C1CCCN(Cc2ccc([N+](=O)[O-])cc2)C1)N1CCCCC1 (stereo not drawn)	i	i	i	i	i	nt
O=C(C1CCN(c2ncnc3c2nc2n3CCCCC2)CC1)N1CCN(c2cccc(Cl)c2)CC1	34	i	49	i	i	26	PREPL confirm=47
CC(=O)c1ccc(CCCCCCCCCC(=O)O)s1	58.9	i	i	i	i	56.6	LYPLA2 gel ABPP=i
CN(C(=O)c1ccc(NC(=O)Cc2ccc(NC(=O)C3CCCN(C(=O)C4CCCCC4)C3)cc2)cc1)C1CC1 (stereo not drawn)	57	i	i	nt	i	51	LYPLA2 gel ABPP=i
COc1ccc(NC(=O)CCCNC(=O)Cn2cnc3sc(C)c(C)c3c2=O)cc1OC	i	i	i	i	i	nt
C[C@H](NC(=O)OC(C)(C)C)c1nnc(SCC(=O)Nc2cccc(Cl)c2)o1	i	i	i	i	i	nt
CC(=O)c1ccc(N2CCN(c3ccc(S(=O)(=O)N4CCN(C)CC4)cn3)CC2)cc1	27.1	i	i	i	i	35.1
O=C(NCCN1CCN(c2ccccc2)CC1)c1cccn2c(=O)c3ccccc3nc12	i	i	i	i	i	nt
O=C(O)C1=CC[C@@H](c2ccc(Cl)cc2)N(S(=O)(=O)c2ccc(Cl)cc2)[C@H]1c1cccc(Cl)c1	i	i	i	i	i	nt
O=C(C1CCN(c2nnc(-n3cccc3)s2)CC1)N1CCN(Cc2ccc3c(c2)OCO3)CC1	34.5	i	i	i	i	46.1
CC(=O)c1ccc(N2CCN(C(=O)C3CCN(S(=O)(=O)Cc4ccccc4)CC3)CC2)cc1	36.0	i	i	i	i	33.3
O=[N+]([O-])c1ccc(CN2CCN(c3ccc([N+](=O)[O-])cc3)CC2)cc1	47	i	45	i	i	31	PREPL confirm=51
SMILES	LYPLA2 inh	LYPLA1 counter	PREPL inhibitor	EBNA-1 inhibitor	ZTA counter	LYPLA2 conf	others
Cc1ccc2oc(C(=O)Nc3cc(C)on3)c(C)c2c1	i	i	i	nt	i	nt
O=C(COC(=O)c1cc(Br)ccc1O)Nc1ccc2c(c1)OCO2	i	i	i	nt	i	nt
COc1ccc2c(c1)CCc1cc(C(=O)N3CCN(c4ccc(N5CCOCC5)nn4)CC3)sc1-2	59	i	53	i	i	60	LYPLA2 gel ABPP=i;PREPL confirm=56
COC(=O)c1ccc(C(=O)OC)c(NC(=O)C2CCCO2)c1 (stereo not drawn)	i	i	i	i	i	nt
CC(C)[C@H](NC(=O)OC(C)(C)C)c1nnc(SCC(=O)Nc2ccc(Br)cc2)o1	48	i	i	i	i	54
O=C(c1cc(COc2ccc(F)cc2Cl)on1)N1CCC(c2ccncc2)CC1	33	i	i	i	i	30
C/C(=N\O)C1CCCCC1	i	i	i	i	i	nt
C=C(C)C(=O)Nc1cccnc1Oc1ccc(F)cc1F	i	i	i	i	i	nt
COc1ccc(NC(=S)N2CCN(c3ccc([N+](=O)[O-])cc3)CC2)cc1OC	36	i	47	i	i	29	PREPL confirm=49
CCCCCCCCCCCCCCCC[n+]1cccc2ccccc21	32	i	56	i	i	57	PREPL confirm=i
CCCCCCC1CC(CC(=O)Nc2ccc([N+](=O)[O-])cc2)C(=O)O1 (stereo not drawn)	34	i	i	i	i	28
CC(=O)Nc1cccc(C(=O)OCC(=O)c2ccc(S(=O)(=O)N3CCCCC3)cc2)c1	66	i	i	i	i	62
Cc1ccc2nc(SCC(=O)N3c4ccccc4CC3C)c(C)cc2c1 (stereo not drawn)	i	i	i	i	i	nt
CC(C)N(C(=O)CN1CCC(c2nc3ccccc3[nH]2)CC1)C(C)C	i	i	i	i	i	nt
